DT40 TDP1 no CPT: qHTS for Inhibitors of human tyrosyl-DNA phosphodiesterase 1 (TDP1): qHTS in cells in absence of CPT | actives 15% (n = 420,000) | DT40 Tdp1-/- hTDP1 cells, no CPT, ATP luminescence, 48 h | Potency, µM (titrated, usually from 46.2 µM), for the others: top-dose activity change, negative = growth inhibition, usual class: inhibitors; note: potency is the fitted concentration of half-maximal effect; % is set by controls: 0 for no effect and ±100 for the full control effect; nearly all actives have a fitted effect of over 55% in size
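Seeded 400 DT40-hTDP1 cells/well (vehicle DMSO, no 20 nM CPT); pinned compounds; ≥48 hr at 37 °C; CellTiter-Glo luminescence as viability measure.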
DRD3 antagonist: qHTS of D3 Dopamine Receptor Antagonist: qHTS. D(3) dopamine receptor (Homo sapiens), P35462. D3R cells, DiscoveRx beta-arrestin luminescence, antagonist mode; stronger effect = lower value. max response, negative = inhibition, %. actives 2.5% (n = 360,000). AID 652054, 2013; in the data active = max response below about -50%; inconclusive = no clear call, values can overlap the other calls; note: % is set by controls: 0 for no effect and ±100 for the full control effect
Target sequence (P35462 whole entry, looked up): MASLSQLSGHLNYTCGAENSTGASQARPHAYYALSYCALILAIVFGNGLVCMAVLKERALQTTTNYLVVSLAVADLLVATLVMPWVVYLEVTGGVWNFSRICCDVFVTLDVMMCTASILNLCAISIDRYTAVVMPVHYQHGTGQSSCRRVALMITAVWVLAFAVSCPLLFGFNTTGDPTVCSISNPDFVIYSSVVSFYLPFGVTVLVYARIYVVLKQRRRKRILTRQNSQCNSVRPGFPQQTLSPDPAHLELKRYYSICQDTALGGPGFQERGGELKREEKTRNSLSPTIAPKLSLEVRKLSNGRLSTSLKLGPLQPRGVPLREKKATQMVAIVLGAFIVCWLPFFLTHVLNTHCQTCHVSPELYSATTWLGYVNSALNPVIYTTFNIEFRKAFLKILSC
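Cells plated overnight at 1500 cells/well, then exposed to library compounds with dopamine controls for 90 minutes at 37 degrees C. DiscoveRx reagent added for 30–60 minutes at room temperature; luminescence read, quantitative HTS format.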
IL1B secr inh: qHTS for Inhibitors of Inflammasome Signaling: IL-1-beta AlphaLISA Primary Screen | THP-1 LPS/ATP IL-1B secretion, AlphaLISA, 16 h; stronger effect = lower value | activity change, % at 57.5 µM | actives 4.7% (n = 360,000) | AID 743279, 2014; in the data active = activity change below about -50%; inconclusive = mostly about -30% to -49%; note: % is set by controls: 0 for no effect and ±100 for the full control effect
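THP-1 cells pretreated 1 hr with compounds (up to 57.5 uM final), then stimulated with LPS (250 ng/mL final) plus ATP (1.25 mM final); secreted IL-1B measured by AlphaLISA after 16 hr, decreased signal indicating inhibition.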
ClpP mod: qHTS Assay for Activators of ClpP. ATP-dependent Clp protease proteolytic subunit (Bacillus subtilis (strain 168)), P80244. purified B. subtilis ClpP, FRET peptide cleavage, 20 min. Potency, µM (titrated, usually from 57.5 µM), inactives show at the top dose activity change, negative = active. actives 1.9% (n = 340,000); active = well fitted falling curve with a large enough effect; inconclusive = small, poorly fitted or top-dose-only effect; inactive = no such curve, though single readings can be large or run the other way; note: potency is the fitted concentration of half-maximal effect; the source files actives as falling curves though it sought activators and does not explain the sign; nearly all actives have a fitted effect of over 65% in size
Target sequence (P80244 whole entry, looked up): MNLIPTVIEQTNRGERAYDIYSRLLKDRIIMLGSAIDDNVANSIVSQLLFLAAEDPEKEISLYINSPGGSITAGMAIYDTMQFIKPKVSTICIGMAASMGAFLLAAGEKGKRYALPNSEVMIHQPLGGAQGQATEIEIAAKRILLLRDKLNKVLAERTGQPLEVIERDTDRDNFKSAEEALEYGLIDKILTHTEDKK
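ClpP 10 microg/mL final, pH 8 Tris/KCl buffer with BSA, glycerol, Tween-20; compound pinned in; FRET-FV substrate; RT 20 min; Ex320/Em430; ΔFRET vs ADEP 5.8 microM, DMSO, no enzyme.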
DRD3 agonist: qHTS of D3 Dopamine Receptor Agonist: qHTS; actives 0.58% (n = 410,000); D(3) dopamine receptor (Homo sapiens), P35462; AID 652048, 2013; D3R DiscoveRx beta-arrestin cells, luminescence, 90 min; max activation, %; in the data active = max activation above about 30%; note: 0% is about no effect
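Cells at 1500/well, incubated overnight, then treated with pinned compounds (dopamine as control) for 90 min at 37 degrees C. DiscoveRx reagent added for 30 - 60 minutes at room temperature; luminescence read.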
TDP1 cell CPT: qHTS for Inhibitors of human tyrosyl-DNA phosphodiesterase 1 (TDP1): qHTS in cells in presence of CPT; chicken DT40 Tdp1-/-;hTDP1 cells + 20 nM CPT, ATP luminescence, 48 h; Potency, µM (titrated, usually from 46.2 µM), without a hit: at the top dose activity change, negative = growth inhibition, usual class: inhibitors; actives 12% (n = 420,000); AID 686979, 2013; note: potency is the fitted concentration of half-maximal effect; % is set by controls: 0 for no effect and ±100 for the full control effect; nearly all actives have a fitted effect of over 55% in size
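Chicken DT40 Tdp1-/- cells complemented with human TDP1, 400 cells/well, exposed to compounds plus 20 nM camptothecin for at least 48 h at 37 C; viability read as ATP content by CellTiter-Glo luminescence.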
Active calls of the source: *; ? = inconclusive; / = no result given; ! = not confirmed by another sample. Hits are enriched below; roughly 21% of the tested compounds scored in any of these assays. Unless noted, calls come from the whole dose curve; as a rule, active = well fitted inhibition curve with a large enough effect; inconclusive = small, poorly fitted or top-dose-only effect; inactive = flat fitted curve, though single readings scatter.

SMILES	DT40 TDP1 no CPT	DRD3 antagonist	IL1B secr inh	ClpP mod	DRD3 agonist	TDP1 cell CPT
Cc1ccccc1CSc1nc2cccnc2n1Cc1ccc(C(=O)NC2CC2)cc1	?	/	/	4.6%	7.7	?
CCOC(=O)C1CCN(S(=O)(=O)c2ccc(-c3nc4ccccc4s3)s2)CC1	?	-0.2	3.1	25.1µM*	1.8	-1.4%
Cc1ccc(Cn2c(=O)c3cccnc3n(Cc3ccc(C)cc3)c2=O)cc1	-18.8%	/	/	-6.8%	3.6	-26.7%
Cc1ccccc1NC(=O)CCc1c(C)nn(-c2ccc(N3CCCCC3)nn2)c1C	20.6µM*!	-14.9	0.5	-1.4%	-2.2	16.4µM*
Cc1ccc(NC(=O)Cn2cc(C(=O)C3CCCCC3)c3ccccc32)c(C)c1	?	/	/	-3.4%	10.8	?
NS(=O)(=O)c1cccc(NC(=O)c2cccnc2Oc2ccccc2)c1	?	-3.7	-5.9	/	-1.8	-20.7%
CCn1c(COC(=O)CNC(=O)c2ccccc2F)nc2cc(S(=O)(=O)N(C)C)ccc21	22.3%	0.0	4.6	-2.6%	1.8	-13.5%
FC(F)(F)c1cc(NC2CCCCC2)ccn1	29.1µM*	-9.3	16.5	1.4%	0.3	-15.8%
CCOC(=O)c1c(N)sc(N)c1C(=O)OCC	5.17µM*	1.3	-71.0*	1.6%	-1.0	4.61µM*
CCOC(=O)C(=Cc1ccc(-c2ccsc2C(=O)OC)o1)C(=O)OCC	?	-9.5	-4.5	-3.0%	7.5	25.9µM*
CCc1cc(CNC(=O)C2CCC(=O)N(CCc3cccc(F)c3)C2)on1 (stereo not drawn)	-1.4%	-5.0	1.5	-20.3%	-9.6	-10.8%
CCCCCCCCOc1ccccc1C(=O)Nc1ccc(C(=O)OCC[N+](C)(CC)CC)cc1	?	/	/	/	-7.2	?
COc1cc(CN2CCN(Cc3ccc(C)cc3)C(CCO)C2)cc(OC)c1O (stereo not drawn)	?	?	1.4	-0.3%	-34.3	20.6µM*
CC1(C)CC(=O)C=C(NCCc2ccccc2)C1	-15.9%	-2.9	-2.2	/	2.9	17.5%
O=C(CCCSc1nc2ccccc2[nH]1)NCc1ccccc1F	20.6µM*	0.0	-12.8	/	-12.2	?
Cc1cc(-n2c(C)cc(C(=O)CSc3nncn3C(C)C)c2C)no1	?	10.5	0.6	16.0%	-4.0	?
Cc1noc(C)c1C(=O)N(CC(=O)Nc1ccccc1Br)Cc1ccco1	1.6%	-22.3	-8.5	29.5%	0.5	-20.1%
CCN(C(=O)c1cc2c(=O)oc3ccccc3c2s1)c1ccccc1F	?	/	/	-2.6%	4.2	?
CC1CCc2c(sc3nc(CSc4nnnn4C)[nH]c(=O)c23)C1 (stereo not drawn)	-22.8%	11.6	-20.4	/	6.0	-15.8%
CC(C)[C@H](N)c1nnc2n1N=C(c1ccc(Cl)cc1)CS2	0.1%	24.1	11.8	0.6%	2.4	-6.9%
C[C@@H]1CCCCO[C@@H](CN(C)Cc2ccccc2)[C@@H](C)CN([C@H](C)CO)C(=O)c2cc(NC(=O)Nc3cccc4ccccc34)ccc2O1	20.6µM*	33.8	19.8	?	1.4	-12.3%
CCOc1ccc(CCN2C(=S)N([C@@H](CC(C)C)CN3CCCC3CN3C(=S)NC[C@@H]3CC(C)C)C[C@@H]2Cc2ccc(O)cc2)cc1 (stereo partly drawn)	?	1.3	?	-1.9%	4.3	18.4µM*
Cc1cccc(C)c1N(CC(=O)N1CCCC1)S(C)(=O)=O	12.3%	-2.7	6.4	-0.7%	2.7	6.6%
COc1ccc(-c2c3c(nc4sc(C(=O)Nc5ccccc5)c(N)c24)CCC3)cc1	?	-11.5	?	-15.9%	-7.5	-9.8%
COC(=O)[C@]12CCCCC=C1N(CCc1ccc(OC)c(OC)c1)C(=O)[C@H](CC(=O)N1CCSCC1)C2	?	-12.2	?	-1.8%	-13.0	?
SMILES	DT40 TDP1 no CPT	DRD3 antagonist	IL1B secr inh	ClpP mod	DRD3 agonist	TDP1 cell CPT
O=C(COc1ccccc1Cl)Nc1ccc2c(c1)OCCO2	?	62.2	2.7	1.3%	1.6	?
CCN1C(=NCCCOC(C)C)N[C@@H](CCc2ccccc2)[C@H](C(=O)NCCCOC(C)C)[C@H]1C	1.64µM*	0.0	-58.2*	-12.5%	6.8	1.84µM*
CN1CCN(c2ccc(C(=O)c3cn(-c4ccc(F)c(Cl)c4)nn3)cc2)CC1	16.4µM*	0.1	10.4	/	-9.5	?
CC(=O)Nc1nc(-c2cccs2)cs1	-12.5%	15.8	7.1	-7.9%	-5.3	6.4%
CC(C)CC1C(=O)N(Cc2cn(Cc3ccco3)nn2)CCS(=O)(=O)N1Cc1ccc(-c2cccc(N(C)C)c2)cc1 (stereo not drawn)	13µM*	3.5	-0.2	?	-5.3	?
OCC1(CCc2ccccc2)CCCN(C/C=C/c2ccccc2)C1 (stereo not drawn)	?	-68.2*	?	/	-23.0	6.5%
Fc1ccccc1-c1nc2ccccc2[nH]1	-20.5%	3.9	-1.5	3.4%	1.6	-6.0%
CC1Sc2n(c3ccccc3[n+]2C)N=C1c1ccccc1 (stereo not drawn)	1.46µM*	-27.0	-5.3	0.6%	-4.4	1.46µM*
COC(=O)c1ccccc1C(=O)N(c1ccccc1)c1ccccc1	14.6µM*	6.3	12.3	-2.2%	7.8	6.51µM*
Cn1nnnc1SCCNCc1ccccc1OCc1ccccc1Cl	13µM*	-8.8	-50.4*	/	-14.5	?
Cc1ccc(C)c(NC(=O)N2CCN(C(=O)c3nsc4ccccc34)CC2)c1	18.4µM*	/	/	1.2%	-3.3	?
Cc1ccc(SCC(=O)Nc2ccc(N3CCOCC3)cc2)cc1C	-28.4%	-6.3	-1.1	-1.0%	-2.4	-27.7%

Screening results as filed in PubChem BioAssay.
